# From PubChem BioAssay
# This is a sample that favours compounds with a hit; in the whole collection about 6.2% have one here.
# AI-2 QS modul: Vibrio harveyi AI-2 quorum sensing modulators, primary screen, JMH597 strain, luminescence/OD600 ratio; Vibrio harveyi JMH597 AI-2 luminescence/OD600 ratio, 9 h; hits give low values; strain lacks LuxN and CqsS sensors; 0 = neutral-control median; activity change, % at 7.5 µM; 300,000 compounds, 0.4% hits; in the data active means activity change below about -75%, passing the limit was not always enough; inconclusive means no clear call, values can overlap the other calls;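 further: luminescence divided by OD600 gain over 9 h not by final OD600 alone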
# NR3A LBD binder: binders of NR3A ligand-binding domain, primary screen, biophysical, differential scanning fluorimetry, uHTS; Glutamate receptor ionotropic, NMDA 3A (GRIN3A) ligand-binding domain; NR3A LBD differential scanning fluorimetry, Tm shift; 0% = protein alone, 100% = glycine-bound protein; Tm shift relative to glycine control, % at 25 µM; 340,000 compounds, 2.5% hits; AID 1259313, 2017;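 active means melting temperature shift of at least 10% of the positive control shift, at one fixed dose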
# AHR activator: AHR activators, primary screen, cell-based, luminescence, luciferase reporter, human | Aryl hydrocarbon receptor (Homo sapiens), P35869 | AHR-responsive luciferase reporter cells | activation, % at 5 µM | 320,000 compounds, 2.5% hits; in the data active means activation above about 47%
# H9c2 protect: cardioprotection against H2O2-induced cell death, primary screen, uHTS, H9c2 cells, ATPLite luminescence | H9c2 cardiomyocytes, H2O2 injury protection, 2 h | 360,000 compounds, 0.63% hits | protection from H2O2 cell death, % at 20 µM;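 active means compounds giving at least 50% protection of heart cells from peroxide-induced death in the single-dose screen, raw or plate-pattern-corrected value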
# NTR1 ag: agonists of human NTR1, primary screen, imaging, U2OS cells, beta-arrestin-GFP, high content. Neurotensin receptor type 1 (Homo sapiens), P30989. NTR1-U2OS beta-arrestin-GFP spot imaging, agonist mode. activation, % at 20 µM. 330,000 compounds, 0.17% hits. AID 493036, 2011;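 active means activation at or above 40% of the spot to cytoplasm intensity ratio, with at least 20 cells analyzed; inconclusive means wells under 20 cells, flagged as cytotoxic or low count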
# Mot1-301 SUMO: yeast Mot1-301 growth rescue at high temperature, primary screen, SUMOylation pathway inhibitor project, S. cerevisiae, ATP luminescence, 38.5C; S. cerevisiae Mot1-301 growth rescue; percent above DMSO median, 100 means doubled; growth rescue, % at 18.8 µM; 320,000 compounds, 1% hits; AID 2716, 2010;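 active means every valid replicate shows activation above 250% relative to neutral control wells; inactive means the rest, any valid replicate at or below 250%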
# Hits are given with their value; - = inactive; ? = inconclusive; . = not tested or not shown.
SMILES,AI-2 QS modul,NR3A LBD binder,AHR activator,H9c2 protect,NTR1 ag,Mot1-301 SUMO
O=C(/C=C/c1ccco1)Nc1ccc(-c2nc3ccccc3[nH]2)cc1,-,30.1,-,-,.,-
Cc1ccc(NC(=O)CN2CCN(C)CC2)cc1S(=O)(=O)N1CCOCC1,-,-,-,-,-,-
CCCCCCCC#Cc1ccccc1/C=N/S(=O)c1ccc(C)cc1 (centres undefined),.,15.8,-,.,-,-
CCOC(=O)c1c(NC(=O)CNCC(O)CO)sc(C)c1C (centres undefined),-,-,-,-,-,295.0
CCC1C(c2ccccc2)N(C)C(c2ccccc2)CC1(O)c1ccccc1 (centres undefined),-,-,-,-,-,-
COc1cccc(Nc2nc3ccccc3n3nnnc23)c1,-,-,-,68,-,.
COc1ccc(CN2CCN(c3ccc(F)cc3)CC2)c(OC)c1OC,-,-,-,-,-,-
CN1CCc2c(sc(NC(=O)C3CCCN3S(=O)(=O)c3ccc(Cl)s3)c2C(N)=O)C1 (centres undefined),-,-,-,-,-,-
Cc1ccc(S(=O)(=O)N2C(=O)[C@@H]3Cc4ccccc4CN3C2=O)cc1,-,-,.,-,-,.
O=S(=O)(Nc1ccc(O)c(Sc2nc3ccccc3s2)c1)c1cccc2ccccc12,-,15,-,-,-,-
COc1ccc(-n2cnc(=S)[nH]c2=S)cc1,.,17.7,.,-,.,.
O=C(CCS(=O)(=O)c1ccc(Br)cc1)N1CCCCCC1,-,-,-,-,-,-
COc1cc(CN2C[C@@H](CO)O[C@@H](n3cnc4c(Nc5ccccc5)ncnc43)C2)cc(OC)c1OC,.,.,.,79,.,.
O=[N+]([O-])c1ccc(CN2CC(N3CCC(Cc4ccccc4)CC3)CS2(=O)=O)cc1 (centres undefined),.,.,.,-,.,.
COc1ccccc1C(CNC(=O)c1cccc(S(=O)(=O)N2c3ccccc3CC2C)c1)N(C)C (centres undefined),.,-,.,-,.,.
CCC(C)(C)c1ccc(OCCCC[n+]2ccccc2)c(C(C)(C)CC)c1,-,-,-,-,-,290
CCN(CC)S(=O)(=O)c1ccc(Nc2nc3ccccc3n3nnnc23)cc1,-,-,-,83,-,-
COc1ccccc1CNS(=O)(=O)c1ccc(-n2cccn2)cc1,-,-,-,-,-,-
O=C(N/N=C/c1ccc(O)c(O)c1)c1ccc(CSc2cccc3cccnc23)cc1,-,-,-,88.1,-,-
O=S(=O)(Nc1cc(Sc2ncn[nH]2)c(O)c2ccccc12)c1ccccc1,.,-,.,-,-,.
Brc1c(-c2ccccc2)nc2n1Cc1ccccc1-2,-,-,54,-,-,-
COc1ccccc1NC(=O)/C(=C/c1cccc([N+](=O)[O-])c1)c1ccccc1,-,11,-,-,-,-
c1ccc(Nc2ncnc3c2oc2ccccc23)cc1,-,-,-,-,-,-
Clc1ccc(Cc2noc(CN3CCN(c4ccccc4)CC3)n2)c(Cl)c1,-,-,-,-,-,-
O=C(NCc1ccccc1)C(c1cccnc1)N(C(=O)c1csnn1)c1ccccc1 (centres undefined),-,-,-,-,-,-
O=C(Nc1cccc(-c2csc(Nc3cccc(C(F)(F)F)c3)n2)c1)c1cc([N+](=O)[O-])cc(C(F)(F)F)c1,-,-,-,-,-,-
Cc1cccc(N(C(=O)CCC(=O)Nc2cc(C)on2)C(C(=O)NC2CCCC2)c2cccnc2)c1 (centres undefined),-,-,-,-,-,-
Cc1nc(N2CCC(C)CC2)c2c(C)c(C(=O)Nc3ccc(C(F)(F)F)cc3)sc2n1,-,13,-,-,-,-
CCCCCCn1c(=O)n2n(c1=O)C[C@]1(OC(=O)NCC3CCCCC3)CN(S(=O)(=O)c3ccc(C)cc3)C[C@]1(O)C2,.,.,.,-,.,.
CCOCCCNC(=O)c1c[nH]c2ccc(OCC)cc2c1=O,-,-,51,-,-,-
